Records with an inconclusive call do not appear. Entries that show only a call come without a potency. Activity calls are given as the source filed them. Calls come from the whole dose curve; as a rule, active = well fitted cell-killing curve with a large enough effect in the repeat runs (not every such curve was filed as active); inconclusive = weak or mixed curves, or effect the other way; inactive = no such curve, though single readings can be large or run the other way.
Assay: qHTS assay to identify small molecule antagonists of the estrogen related receptor signaling pathway with the pleiotropic PPARgamma coactivator (PGC) from Tox21 10K library - cell viability counter screen (AID 1224840); note: nearly all actives have a fitted effect of over 40% in size
Settings: PGC/ERR reporter cells viability, CellTiter-Fluor, 17.5 h; series mostly up to 92.4 µM
Summary of the method: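 PGC/ERR cells were seeded at 2,000 cells/well and left 6 hours at 37 C/5% CO2 before pin-tool addition of compounds in DMSO. After 17.5 hours at 37 C, CellTiter-Fluor was added and fluorescence read 30 minutes later.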
Potency is the fitted concentration of half-maximal effect.

Row | Structure (SMILES) | Potency | viability change, negative = cytotoxic
1 | COCC(=O)N(c1c(C)cccc1C)N1CCOC1=O | inactive | –
2 | CC(=O)Nc1cc([As](=O)(O)O)ccc1O | inactive | –
3 | CNNC | inactive | –
4 | CCC(Cl)[N+](=O)[O-] (configuration not stated) | inactive | –
5 | CCCSC(=O)Cl | inactive | –
6 | CC(Cl)(Cl)[N+](=O)[O-] | inactive | –
7 | Cc1ncc2n1-c1ccc(Cl)cc1C(c1ccccc1F)=NC2 | inactive | –
8 | CC1=C(C(=O)O)N2C(=O)[C@@H](N)[C@H]2SC1 | – | -5.15% [at 19 µM] (inactive)
9 | Cc1nnc2n1-c1sc(CCC(=O)N3CCOCC3)cc1C(c1ccccc1Cl)=NC2 | inactive | –
10 | CC1CCCCC1NC(=O)Nc1ccccc1 (configuration not stated) | inactive | –
11 | CCCSP(=S)(OCC)Oc1ccc(Cl)cc1Cl (configuration not stated) | inactive | –
12 | COC(=O)c1ccccc1S(=O)(=O)NC(=O)N(C)c1nc(C)nc(OC)n1 | inactive | –
13 | CNC(=O)N(C)c1nc2ccccc2s1 | inactive | –
14 | CNC(=O)Oc1ccccc1C1OCCO1 | inactive | –
15 | CCOc1nc(C(Cl)(Cl)Cl)ns1 | inactive | –
16 | CC(=O)[C@H]1CC[C@H]2[C@@H]3CC[C@H]4C[C@H](O)CC[C@]4(C)[C@H]3C(=O)C[C@]12C | inactive | –
17 | O=CNC(N1CCN(C(NC=O)C(Cl)(Cl)Cl)CC1)C(Cl)(Cl)Cl (configuration not stated) | inactive | –
18 | Cc1cc(C)nc(Nc2ccccc2)n1 | inactive | –
19 | CCCCC(=O)Cl | inactive | –
20 | CCCCN(CCCCO)N=O | inactive | –
21 | COc1cccc2c1cc([N+](=O)[O-])c1c(C(=O)O)cc3c(c12)OCO3 | 30.6 µM (active) | –
22 | C[C@]12CC[C@H]3[C@@H](CCC4=CC(=O)CC[C@@]43C)[C@@H]1CC[C@@H]2C(=O)O | inactive | –

Source: PubChem BioAssay (Tox21)
